# According to PubChem BioAssay:
# Biological target: Alpha-bungarotoxin (Bungarus multicinctus) (UniProt P60615)
# Assay: compounds binding labelled alpha-BTX control protein – biochemical, small-molecule microarray, Alexa647 label, 635/667 nm fluorescence, artefact control for SMM control protein annotation, profiling panel (AID 1117)
# Details: alpha-BTX-A647 binding fluorescence, higher = more signal
# Alpha-bungarotoxin (Bungarus multicinctus), sequence (P60615 whole entry, looked up): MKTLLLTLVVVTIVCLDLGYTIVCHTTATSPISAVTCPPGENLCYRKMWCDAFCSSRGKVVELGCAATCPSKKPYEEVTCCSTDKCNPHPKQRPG
row,Structure (SMILES),composite z-score
1,CCOC(=O)C[C@H]1[C@H](OC(=O)c2ccccc2-c2ccccc2)[C@@H](NC(=O)c2ccc3ccccc3n2)c2cc(OCCCO)ccc2N1C(=O)Cc1ccc(OC)cc1,0.365
2,CCOc1cc(C(O)C2C=CC3C(=O)NC(=O)C3N2Nc2ccc(Cl)cc2Cl)ccc1O (stereo not given),-0.0945
3,Cc1ccc(NN2C(C(O)c3c(F)cccc3Cl)C=CC3C(=O)N(C4CCCCC4)C(=O)C32)cc1 (stereo not given),1.93
4,CCOC(=O)C[C@H]1[C@H](OC(=O)c2ccc(-c3ccccc3)cc2)[C@@H](NC(=O)CC(C)C)c2cc(OCCCO)ccc2N1C(=O)c1ccc2ccccc2n1,0.0623
5,COC(=O)[C@@]1(Cc2ccccc2)[C@H]2c3cc(C(=O)N4CCCC4)n(CCc4ccccn4)c3C[C@H]2CN1C(=O)c1ccccc1,0.298
6,Cc1ccc(S[C@]2(C(=O)NC(C)C)CC(=O)N(Cc3cc(C(F)(F)F)cc(C(F)(F)F)c3)[C@@H]2c2ccc(CO)cc2)cc1,0.26

# Biological target: Albumin (Bos taurus) (UniProt P02769)
# Assay: compounds binding labelled BSA control protein – biochemical, small-molecule microarray, Alexa647 label, 635/667 nm fluorescence, artefact control for SMM control protein annotation, profiling panel (AID 1118);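 note: score merges 667 nm emission intensity and signal-to-noise per printed compound spot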
# Details: BSA-A647 binding, fluorescence 635 nm, higher = more signal
# Albumin (Bos taurus), sequence (P02769 whole entry, looked up): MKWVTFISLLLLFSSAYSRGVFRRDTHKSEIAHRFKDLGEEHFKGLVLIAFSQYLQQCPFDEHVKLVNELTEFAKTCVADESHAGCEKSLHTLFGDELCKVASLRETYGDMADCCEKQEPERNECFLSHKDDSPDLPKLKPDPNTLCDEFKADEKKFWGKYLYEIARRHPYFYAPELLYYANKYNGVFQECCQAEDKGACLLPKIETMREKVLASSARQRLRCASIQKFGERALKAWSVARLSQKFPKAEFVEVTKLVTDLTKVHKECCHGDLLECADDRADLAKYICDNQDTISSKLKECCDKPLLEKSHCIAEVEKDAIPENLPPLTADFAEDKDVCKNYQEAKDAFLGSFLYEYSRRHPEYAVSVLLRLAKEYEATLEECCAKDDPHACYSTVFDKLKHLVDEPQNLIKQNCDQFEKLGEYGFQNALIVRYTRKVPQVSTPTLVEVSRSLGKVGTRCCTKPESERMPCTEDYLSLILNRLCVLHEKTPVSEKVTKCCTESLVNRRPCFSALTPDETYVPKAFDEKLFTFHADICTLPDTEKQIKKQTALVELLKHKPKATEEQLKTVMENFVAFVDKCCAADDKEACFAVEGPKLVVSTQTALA
row,Structure (SMILES),composite z-score
1,CC(C)[Si]1(C(C)C)OCc2cc(C3CC3)nc(-c3ccc(Oc4ccccc4)cc3)c21,-0.808
2,O=C1NC(=O)C2C1C=CC(C(O)c1ccco1)N2Nc1ccc(Cl)cc1Cl (stereo not given),0.78
3,Cc1ccc(N2C(=O)c3ccccc3[C@@H](C(=O)NCCCN(C)C)[C@@H]2c2ccc(CO)cc2)nc1,-0.0424
4,CCCCCCc1nc(Cc2cc(OC)c(OC)c(OC)c2)cc2c1[Si](C(C)C)(C(C)C)OC2,-0.526
5,CCOC(=O)C1=C[C@@H](C(C)(C)C)N(S(=O)(=O)c2ccc(C)cc2)[C@H]1c1cccc2ccccc12,0.261
6,COc1cc2c(cc1O)C(c1cccs1)N(Cc1cc3c(cc1Br)OCO3)CC2 (stereo not given),0.794
7,C=CCNC(=O)[C@@H]1[C@H]2C(=O)O[C@H](c3ccccc3)[C@H](c3ccccc3)N2[C@H](c2ccccc2OCCO)[C@@]12C(=O)Nc1ccc(C#CCC(C(=O)OC)C(=O)OC)cc12,-0.0735
8,C=CCN1C(=O)[C@]2(CCS(=O)(=O)c3ccccc3)N=C(c3ccc(OCCCO)cc3)O[C@@H]2c2ccccc21,0.8
9,CC(c1ccccc1)C(O)C1C=CC2C(=O)N(C)C(=O)C2N1Nc1ccccc1 (stereo not given),0.921
10,N#Cc1ccc(NN2C(C(O)c3ccc(Br)cc3)C=CC3C(=O)N(c4ccccc4)C(=O)C32)cc1 (stereo not given),0.539
11,COc1ccc([Si](C)(C)[C@@H]2[C@@H](CCO)O[C@]3(C(=O)N(Cc4cccc(NC(=O)[C@H](C)O)c4)c4ccccc43)[C@H]2C)cc1,0.6
12,CCCCC(CC)C(O)C1C=CC2C(=O)N(C)C(=O)C2N1Nc1ccccc1 (stereo not given),0.928
13,COCCOC(=O)N1C(=O)[C@@]2(c3cc(C#CCCO)ccc31)[C@H](c1ccc(OCCO)cc1)N1[C@H](c3ccccc3)[C@H](c3ccccc3)OC(=O)[C@H]1[C@@H]2C(=O)Nc1nc2ccccc2s1,0.648
14,[N-]=[N+]=NCc1ccccc1[C@@H]1OC(c2ccc(OCCCO)cc2)=N[C@]1(CCS(=O)(=O)c1ccccc1)C(=O)O,0.951
15,O=C1C[C@]2(c3ccc([N+](=O)[O-])cc3)C(=O)N(C3CC3)c3cc(CO)ccc3[C@H]2N1CC12CC3CC(CC(C3)C1)C2,0.393
16,CCCC[C@@H]1C[C@H]1[C@@H](NC(=O)c1cccs1)c1ccccc1C(F)(F)F,0.485
17,O=C(Cc1ccccc1)[C@H]1C2C=CCCC(c3ccccc3)=C2CN1Cc1ccccc1 (stereo not given in full),-0.567
18,COC(=O)[C@]1(CCS(=O)(=O)c2ccccc2)N=C(c2ccc(OCCCO)cc2)O[C@@H]1c1ccccc1N=[N+]=[N-],-0.325
19,COCCOC(=O)N1C(=O)[C@@]2(c3cc(C#CC4=CCCCC4)ccc31)[C@H](c1ccccc1OCCO)N1[C@H](c3ccccc3)[C@H](c3ccccc3)OC(=O)[C@H]1[C@@H]2C(=O)N1CCN(c2ncccn2)CC1,0.326
20,CN(C)C(=O)[C@@]1(Cc2ccccc2)N=C(c2ccc(OCCCO)cc2)O[C@H]1c1ccccc1,0.637
21,COc1ccc(C#Cc2ccc3c(c2)[C@]2(C(=O)N3)[C@H](C(=O)O)[C@H]3C(=O)O[C@H](c4ccccc4)[C@H](c4ccccc4)N3[C@@H]2c2ccc(O)cc2)cc1,0.314
22,CCCCC[C@H]1OC[C@@]23C=C(Br)[C@@H](CC12)[C@@]1(CO1)C3=O (stereo not given in full),-0.677
23,CC1CC/C=C\[C@H]2OC34C=CCN(c5ccc(Cl)cc5)C(=O)[C@H]3N(C(C)CO)C(=O)[C@]4(C)C2C(=O)O1 (stereo not given in full),-1.07
24,COc1cc2c(cc1O)C(C1CC1)N(Cc1cccc(OC(F)(F)F)c1)CC2 (stereo not given),0.353
